From PubChem BioAssay AID1490 (National Center for Advancing Translational Sciences (NCATS), 2009) come the findings set out here.

Each structure is given as a SMILES string. Among all 310,000 compounds or so, about 11,000 (3.5%) were called active. Not shown: some 4% with an inconclusive outcome. The sample as a whole holds a higher share of actives than the screen did. Unmarked numbers belong to inactive results. Calls follow the shape of the dose curve; as a rule, active = well fitted inhibition curve with a large enough effect; inconclusive = small, poorly fitted or top-dose-only effect, or another doubt; inactive = no such curve, though single readings can be large or run the other way.
Potency is read from the fitted curve at half-maximal effect.

The target of this test is 4'-phosphopantetheinyl transferase ffp (Bacillus subtilis) (UniProt Q9F4F7). Put plainly: qHTS Assay for Inhibitors of Bacillus subtilis Sfp phosphopantetheinyl transferase (PPTase).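 Also: the enzyme is Sfp with the accession as filed and its product quenches rhodamine fluorescence.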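 As to largest response in the series, negative = inhibition: 0% = enzyme reaction without inhibitor and -100% = no enzyme wells.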 The following applies: Biochemical Sfp PPTase activity. The essentials: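 Fluorescence-quenching assay: 15 nM Sfp-PPTase preincubated 15 min at room temperature with compound, then 5 uM rhodamine-CoA and 12.5 uM BHQ-2-labelled YbbR peptide added. Fluorescence (ex 525/em 598 nm) read at start and after 30 min; difference gives rate.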
Background: Quantitative high-throughput screening tests each substance at several concentrations.
On to `COc1c(O)c2c(=O)cc(OC)c3c4c(OC)cc(=O)c5c(O)c(OC)c6c(c(c1C[C@@](C)(O)[C@H]6C(C)=O)c23)c54`, for which the largest response in the series, negative = inhibition is -14.1%.

For `CN(C(=O)COC(=O)c1cc(-c2ccco2)nc2ccccc12)C1CCS(=O)(=O)C1` (centres undefined), the Potency was 28.2 µM (active).

Consider `Cc1c(C)c(C)c2[nH]c(=S)[nH]c2c1C`, for which the largest response in the series, negative = inhibition was 7.86%.

Consider `Cc1cc(F)ccc1NC(=S)NCCc1ccccc1`, for which the largest response in the series, negative = inhibition is 0.31%.

`CNC(=O)c1c(NC(NC(=O)c2ccco2)C(=O)c2ccc(Cl)cc2)sc2c1CCCC2` (centres undefined): the Potency was 25.1 µM (active).

`Cc1ccc(-c2ncc(Cl)cc2-c2ccc(S(C)(=O)=O)cc2)cn1`: the largest response in the series, negative = inhibition is 13.6%.

Turning to `COc1cccc([C@@H]2Oc3ccc(Br)cc3C(=O)[C@H]2OC(=O)NCCc2ccc(OC)c(OC)c2)c1`, the largest response in the series, negative = inhibition was -29.3%.

In the case of `O=C(Nc1ccccc1)c1nnsc1S(=O)(=O)c1ccc(Cl)cc1`, the Potency is 11.2 µM (active).

With `O=C(Nc1cccnc1)c1cc(Cl)ccc1Cl`, the largest response in the series, negative = inhibition is 16.1%.

`COc1ccc2[nH]c(=O)c(CNc3ccc(C)c(C)c3)cc2c1`: the Potency is 50.1 µM (active).

`CCNC(=S)Nc1ccc(OC(F)(F)F)cc1`: the largest response in the series, negative = inhibition is 14.8%.

On to `COc1ccc(OC)c(C(c2nnnn2C(C)(C)C)N2CCc3ccccc3C2)c1` (centres undefined), for which the largest response in the series, negative = inhibition was 6.02%.

As for `O=C(NCCNc1ccc([N+](=O)[O-])cc1Cl)c1ccccc1F`, the largest response in the series, negative = inhibition was 13.9%.

With `CSc1c(SCc2ccccc2)cnn(Cc2ccccc2)c1=O`, the Potency was 44.7 µM (active).

For the compound `Cc1ccc(C(=O)NC(=S)NCCN2CCOCC2)cc1`, the largest response in the series, negative = inhibition was 0.183%.

Take `Cn1c(CNc2nc(-c3ccccc3)cs2)nnc1SCC(=O)c1ccccc1`: the largest response in the series, negative = inhibition is 3.73%.

Turning to `COc1cccc(NC(=O)c2nn(C34CC5CC(CC(C5)C3)C4)cc2[N+](=O)[O-])c1`, the largest response in the series, negative = inhibition is 11.6%.

As for `Cc1ccc2sc(NNC(=O)c3ccc4c(c3)OCCO4)nc2c1C`, the Potency was 28.2 µM (active).

Take `O=C(CSc1ncn[nH]1)Nc1nsc(-c2ccccc2)n1`: the largest response in the series, negative = inhibition was 9.26%.

`CC(C)Sc1ncnc2c1cnn2-c1ccccc1`: the largest response in the series, negative = inhibition was -5.09%.

As for `CC(=O)N1C(=O)/C(=C2\SC(=S)N(NC(=O)c3ccc(O)cc3)C2=O)c2ccccc21`, the Potency was 50.1 µM (active).

Consider `C=CCOc1ccc(/C=C2\SC(=S)N(CCC(=O)O)C2=O)cc1`, for which the largest response in the series, negative = inhibition was 6.13%.

`COc1ccccc1CNC(=O)C1CCN(S(=O)(=O)c2ccc3c(c2)CC(C)N3C(=O)C2CC2)CC1` (centres undefined): the largest response in the series, negative = inhibition is -7.76%.

`O=C(C1CCC1)N1CCN(c2ccccc2)CC1`: the largest response in the series, negative = inhibition is 17.5%.

As to `CCCCN=C1N/C(=C\c2ccco2)C(=O)N1c1ccccc1`, the Potency was 56.2 µM (active).

Regarding `COc1ccccc1-c1nnc(NC(=O)c2ccc3ncsc3c2)o1`, the Potency is 79.4 µM (active).

`O=C(CCN1c2ccccc2Sc2ccccc21)Nc1ccccc1`: the largest response in the series, negative = inhibition is -1.89%.

Regarding `COc1ccc(OC)c(Nc2nc(-c3ccc(O)c(O)c3)cs2)c1`, the largest response in the series, negative = inhibition is -45.7%.

On to `O=[N+]([O-])c1ccc(N2CCN(c3ccc(F)cc3)CC2)cn1`, for which the largest response in the series, negative = inhibition is 10.5%.

On to `CC(C)C(=O)N1CC(=O)Nc2ccc(F)cc2C1c1ccc(F)cc1` (centres undefined), for which the largest response in the series, negative = inhibition was 17.9%.

On to `COc1cc(-c2nn3c(-c4cccc(C)c4)nnc3s2)cc(OC)c1OC`, for which the largest response in the series, negative = inhibition was 10.2%.

For `CCCCCCC(O)(CCN1CCCCC1)c1ccccc1` (centres undefined), the largest response in the series, negative = inhibition was 9.61%.

As to `O=C(CN1C(=O)c2ccccc2C1=O)NCc1ccc(C(=O)O)cc1`, the largest response in the series, negative = inhibition was 9.6%.

For `Cc1cc(O)ccc1-c1cnc2ccccc2n1`, the Potency is 50.1 µM (active).

With `Cc1ccc(-c2c3c(=O)n(C)c(=O)n(C)c3cn2-c2ccccc2O)cc1`, the Potency was 56.2 µM (active).

Consider `Cc1ccc(NC(=O)Nc2cccnc2)cc1`, for which the largest response in the series, negative = inhibition is 2.48%.

For the compound `O=C(NN1C(=O)C2C3C=CC(C4CC34)C2C1=O)c1ccc(Cl)cc1` (centres undefined), the largest response in the series, negative = inhibition is 27.6%.

With `CSC(=S)N/N=C/c1c[nH]c2ccccc12`, the largest response in the series, negative = inhibition is 7.95%.

Turning to `Cc1ccccc1N1CC(C(=O)Nc2nnc(SCCC3OCCO3)s2)CC1=O` (centres undefined), the largest response in the series, negative = inhibition is -15.5%.

Consider `Nc1nc2nc(Cl)[nH]c2c(=O)[nH]1`, for which the largest response in the series, negative = inhibition is -9.02%.

With `COc1ccc(CNC(=O)c2nnn(CC(=O)Nc3cc(C)cc(C)c3)c2N)cc1`, the largest response in the series, negative = inhibition was -8.71%.

For the compound `Cc1ccc(C)c(S(=O)(=O)Nc2cc(C)on2)c1`, the largest response in the series, negative = inhibition was 10.8%.

As to `CCC(C)[C@H]1COCCS(=O)(=O)N1Cc1ccc(C)cc1` (some centres undefined), the largest response in the series, negative = inhibition is 13.1%.

For `Cc1cc(O)c(C2(O)C(=O)Nc3ccccc32)cc1C` (centres undefined), the largest response in the series, negative = inhibition is 0.726%.

In the case of `C=CCn1c(=S)[nH]c2scc(-c3ccco3)c2c1=O`, the Potency was 20 µM (active).

Regarding `O=C(/C=C/c1ccc(Cl)cc1Cl)c1cccnc1`, the Potency is 31.6 µM (active).

For `COc1ccc(N2C(=O)C(Cc3ccccc3)NC2=S)cc1` (centres undefined), the largest response in the series, negative = inhibition was 6.01%.

`COC(=O)C1=CN(c2ccc(F)c(F)c2)C=C(C(=O)OC)C1c1ccc([N+](=O)[O-])cc1`: the largest response in the series, negative = inhibition is -0.236%.

On to `COc1ccc(OC)c([C@H](O)CNC(=O)CN)c1`, for which the largest response in the series, negative = inhibition was 4.71%.

Consider `CCN1CCc2c(C#N)c(NCc3ccccc3)nc(NCCO)c2C1`, for which the largest response in the series, negative = inhibition is -12.9%.

As to `CCc1ccc(-n2c(=S)sc3c(=O)n(-c4ccccc4OC)c(=S)[nH]c32)cc1`, the largest response in the series, negative = inhibition is -10.9%.

In the case of `C/C(=N\NC(=O)C(N)=O)c1ccc2c(c1)OCCO2`, the largest response in the series, negative = inhibition was -17.8%.

Take `O=C(CN1CCN(S(=O)(=O)/C=C/c2ccccc2)CC1)NC(=O)NCc1ccco1`: the largest response in the series, negative = inhibition is -18.1%.

`COc1ccc(C2/C=C\CN(C(=O)c3ccc(C)cc3)C(Cc3ccccc3)C(=O)N2Cc2ccc(F)cc2)cc1` (centres undefined): the largest response in the series, negative = inhibition is -6.91%.

Consider `CC(C)c1cnc(NC(=O)Cc2ccccc2)s1`, for which the largest response in the series, negative = inhibition is 26.8%.

For the compound `CCOC(=O)c1c(S(=O)(=O)Nc2cccc(Cl)c2)c(C)n(C)c1C`, the largest response in the series, negative = inhibition is 17.3%.

For the compound `O=C(Nn1cnnc1)c1ccc([N+](=O)[O-])cc1`, the largest response in the series, negative = inhibition is 13.2%.

As for `CCOc1ccc(CNC(=O)CCC(=O)N2CCSc3ccccc32)cc1`, the largest response in the series, negative = inhibition was 11.6%.

On to `CCOC(=O)c1c(N)sc(C(C)=O)c1C`, for which the largest response in the series, negative = inhibition is -34.1%.

As to `Cc1ccc(S(=O)(=O)NCC2CCC(C(=O)N3CCOCC3)CC2)cc1` (centres undefined), the largest response in the series, negative = inhibition is 10%.

As for `COc1cc(C=O)c(Br)cc1OCC(=O)NCc1ccccc1`, the largest response in the series, negative = inhibition is 11.5%.

`CCOC(=O)CC1(NC(=O)c2cc(COc3cncc(Cl)c3)on2)CCCCC1`: the largest response in the series, negative = inhibition was -1.1%.

As to `Cn1c2ccccc2c(=O)c2c(=O)n(Cc3ccco3)c(COc3ccccc3)nc21`, the Potency is 8.91 µM (active).

As to `COc1ccc(CNc2ncncc2-c2ccccc2C)c(OC)c1`, the largest response in the series, negative = inhibition is -23.8%.

For the compound `Cc1ccc(C(=O)Nc2sc(Cc3ccc4c(c3)OCO4)c(C)c2C(N)=O)cc1`, the largest response in the series, negative = inhibition is -3.41%.

As for `CCN(CC)S(=O)(=O)c1ccc(N2CCN(C)CC2)c(NC(=O)Nc2ccccc2F)c1`, the largest response in the series, negative = inhibition is 9.85%.

For `N#Cc1ccccc1-n1c(N)c(C(=O)N2CCCC2)sc1=S`, the Potency was 25.1 µM (active).

`COc1ccc(-c2cc(=O)oc3cc(OCC(=O)N[C@@H](Cc4c[nH]c5ccccc45)C(=O)O)ccc23)cc1`: the largest response in the series, negative = inhibition was -17.5%.

Consider `Cc1ccc(NC(=S)Nc2ccc(F)cc2)cc1`, for which the largest response in the series, negative = inhibition was 5.93%.

Regarding `Clc1ccc(N/N=C/c2cccs2)nn1`, the largest response in the series, negative = inhibition was -26.9%.

Take `O=S(=O)(NC1CCCC1)c1ccc(-n2cnnn2)cc1`: the largest response in the series, negative = inhibition is 25.6%.

As to `CN(Cc1ccccc1)S(=O)(=O)c1nnc(NC(=O)c2ccccc2F)s1`, the largest response in the series, negative = inhibition is 16.4%.

As for `CCNC(=O)N1CCCC(C(=O)c2ccc(-c3ccccc3)cc2)C1` (centres undefined), the largest response in the series, negative = inhibition is 4.19%.

On to `Cc1ccc(S/C(=N\S(=O)(=O)c2ccc(Cl)cc2)c2ccccc2)cc1`, for which the Potency was 56.2 µM (active).

As for `CCOC(=O)N1CCN(S(=O)(=O)N2CCCC(C(=O)NCCCN3CCC(C)CC3)C2)CC1` (centres undefined), the largest response in the series, negative = inhibition was 6.69%.

Consider `O=C(NCCc1ccccc1Cl)C1CCC(=O)N(CCCc2ccccc2)C1` (centres undefined), for which the largest response in the series, negative = inhibition is -2.68%.

Take `Cc1c(C(=O)NCCN(C)C)oc2ccc(S(=O)(=O)N3CCCC3)cc12`: the largest response in the series, negative = inhibition is 18.9%.

For the compound `Cc1cc(S(=O)(=O)NC2CCCC2)ccc1-n1cnnn1`, the largest response in the series, negative = inhibition was 16.3%.

As to `Cc1ccnc(SCC(N)=O)n1`, the largest response in the series, negative = inhibition was 7.56%.

Turning to `CCn1c(SCc2cccc(C(=O)O)c2)nnc1-c1ccc(Cl)cc1`, the largest response in the series, negative = inhibition is 1.11%.

For the compound `CC1(C)C2CCC1(CS(=O)(=O)NCCc1c[nH]c3ccccc13)C(=O)C2` (centres undefined), the largest response in the series, negative = inhibition was 3.13%.

For `CCc1ccc(NC(=O)CS(=O)CC(=O)N2CCN(c3ccccc3F)CC2)cc1` (centres undefined), the largest response in the series, negative = inhibition is 2.49%.

Turning to `COc1ccc2c(c1)CC[C@@H]1[C@@H]2CC[C@]2(C)C(=O)CC[C@@H]12`, the Potency was 50.1 µM (active).

With `Cc1cc(C)cc(NC(=S)NCCCN2CCOCC2)c1`, the largest response in the series, negative = inhibition is 3.01%.

As for `CCC(c1nnnn1C1CCCC1)N(Cc1cccs1)Cc1cc2cccc(C)c2[nH]c1=O` (centres undefined), the largest response in the series, negative = inhibition is 9.11%.

In the case of `CC(=O)N1CCN(c2ccccc2NC(=S)NC(=O)c2cc3ccccc3o2)CC1`, the largest response in the series, negative = inhibition was 7.22%.

In the case of `COc1ccc(C2/C(=C(/O)c3ccc4c(c3)CC(C)O4)C(=O)C(=O)N2Cc2ccncc2)cc1` (centres undefined), the largest response in the series, negative = inhibition is -0.196%.

With `COc1ccc(OCC(=O)NNC(=O)c2ccc(-c3ccccc3)cc2)cc1`, the largest response in the series, negative = inhibition was -6.16%.

As to `COc1cc(C(=S)N2CCOCC2)cc(OC)c1OC(=O)c1cc([N+](=O)[O-])cc([N+](=O)[O-])c1`, the largest response in the series, negative = inhibition was 4.17%.

With `Cn1cnc2c1c(=O)n(Cc1ccccc1C#N)c(=O)n2C`, the largest response in the series, negative = inhibition is 4.28%.

As for `CCOC(=O)Cc1csc(NC(=O)CSc2ccc(Br)cc2)n1`, the largest response in the series, negative = inhibition is 11.6%.

As to `CSc1nc2ccccc2c(=O)n1Cc1ccc(F)cc1`, the largest response in the series, negative = inhibition was -16.2%.

Regarding `COC(=O)N/N=C/c1ccc(-c2ccc(Cl)c(Cl)c2)o1`, the largest response in the series, negative = inhibition was -3.69%.

With `COc1ccccc1NC(=O)CSc1nc2sc3c(c2c(=O)n1-c1ccccc1)CCN(C)C3`, the largest response in the series, negative = inhibition was -13.2%.
